Measurements from PubChem BioAssay (NCATS).
Records with an inconclusive call do not appear. Active and inactive are the calls of the source. Calls follow the shape of the dose curve; as a rule, active = well fitted curve in the direction sought with a large enough effect; inconclusive = small, poorly fitted or top-dose-only effect, or another doubt; inactive = no such curve, though single readings can be large; an effect the other way counts as inactive or inconclusive.

Legend:
[1] = Quantitative High-Throughput drug screen in 47 multiple myeloma cell lines against the NCATS MIPE library collection: JIM3_ECACC cell viability assay (AID 1918963; also: nearly all actives have a fitted effect of over 35% in size)
In short: (§1)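 Viability readout: CellTiter-Glo luminescence following 5 min room-temperature incubation with reagent. Prior exposure: 48 h, 37C, humidified 5% CO2, 500 cells per well.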

[2] = Quantitative High-Throughput drug screen in 47 multiple myeloma cell lines against the NCATS MIPE library collection: INA6_PLB cell viability assay (AID 1918965; also: nearly all actives have a fitted effect of over 55% in size)
In short: (§2)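 Approved and investigational drugs from MIPE 4.0 were added by pin tool to 500 cells per well. After 48 hours at 37C, ATP-based CellTiter-Glo luminescence indicated remaining viability.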

[3] = Quantitative High-Throughput drug screen in 47 multiple myeloma cell lines against the NCATS MIPE library collection: H1112_PLB cell viability assay (AID 1918967; also: nearly all actives have a fitted effect of over 30% in size)
In short: as §1

[4] = Quantitative High-Throughput drug screen in 47 multiple myeloma cell lines against the NCATS MIPE library collection: Karpas25_ECACC cell viability assay (AID 1918968; also: nearly all actives have a fitted effect of over 35% in size)
In short: as §1

[5] = Quantitative High-Throughput drug screen in 47 multiple myeloma cell lines against the NCATS MIPE library collection: KMS12BM_JCRB cell viability assay (AID 1918971); also: nearly all actives have a fitted effect of over 35% in size
In short: as §1

[6] = Quantitative High-Throughput drug screen in 47 multiple myeloma cell lines against the NCATS MIPE library collection: KMS21BM_JCRB cell viability assay (AID 1918974); conditions: ATP luminescence, 48 h; viability: at 45.8 µM (top of the series) unless noted
In short: as §1

[7] = Quantitative High-Throughput drug screen in 47 multiple myeloma cell lines against the NCATS MIPE library collection: MM1S_ATCC cell viability assay (AID 1918980); also: nearly all actives have a fitted effect of over 45% in size
In short: (§3)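 MIPE 4.0 approved/investigational drugs; 500 cells/well; 48 h 37 °C humidified 5% CO2; CTG luminescence readout; DMSO = 100%, media = 0% viability.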

[8] = Quantitative High-Throughput drug screen in 47 multiple myeloma cell lines against the NCATS MIPE library collection: MM1R_ATCC cell viability assay (AID 1918981); also: nearly all actives have a fitted effect of over 35% in size
In short: as §3

[9] = Quantitative High-Throughput drug screen in 47 multiple myeloma cell lines against the NCATS MIPE library collection: LP1_DSMZ cell viability assay (AID 1918982); also: nearly all actives have a fitted effect of over 35% in size
In short: as §3

[10] = Quantitative High-Throughput drug screen in 47 multiple myeloma cell lines against the NCATS MIPE library collection: KMS28PE_JCRB cell viability assay (AID 1918983); also: nearly all actives have a fitted effect of over 35% in size
In short: as §3

[11] = Quantitative High-Throughput drug screen in 47 multiple myeloma cell lines against the NCATS MIPE library collection: KMS27_JCRB cell viability assay (AID 1918970); also: nearly all actives have a fitted effect of over 30% in size
In short: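 Each line is seeded at 500 cells per well and treated with library compounds for 48 hours under 37 °C, 5% CO2. CellTiter-Glo is then added for 5 min at room temperature before median relative luminescence is recorded.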

[12] = Quantitative High-Throughput drug screen in 47 multiple myeloma cell lines against the NCATS MIPE library collection: KMS20_JCRB cell viability assay (AID 1918973); also: nearly all actives have a fitted effect of over 45% in size
In short: as §1

[13] = Quantitative High-Throughput drug screen in 47 multiple myeloma cell lines against the NCATS MIPE library collection: NCIH929_DSMZ cell viability assay (AID 1918978); also: nearly all actives have a fitted effect of over 35% in size
In short: as §3

[14] = Quantitative High-Throughput drug screen in 47 multiple myeloma cell lines against the NCATS MIPE library collection: OCIMY1_PLB cell viability assay (AID 1918979); also: nearly all actives have a fitted effect of over 35% in size;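 as to viability: 100% = DMSO-only wells and 0% = cell-free media-only wells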
In short: as §3

[15] = Quantitative High-Throughput drug screen in 47 multiple myeloma cell lines against the NCATS MIPE library collection: KMS12PE_JCRB cell viability assay (AID 1918972); also: nearly all actives have a fitted effect of over 30% in size;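 as to viability: 100% = DMSO only wells and 0% = wells with media alone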
In short: as §2

[16] = Quantitative High-Throughput drug screen in 47 multiple myeloma cell lines against the NCATS MIPE library collection: MMM1_PLB cell viability assay (AID 1918976); also: nearly all actives have a fitted effect of over 35% in size
In short: as §3

[17] = Quantitative High-Throughput drug screen in 47 multiple myeloma cell lines against the NCATS MIPE library collection: KMS26_JCRB cell viability assay (AID 1918975); also: nearly all actives have a fitted effect of over 45% in size
In short: as §1

[18] = Quantitative High-Throughput drug screen in 47 multiple myeloma cell lines against the NCATS MIPE library collection: JJN3_DSMZ cell viability assay (AID 1918966; also: nearly all actives have a fitted effect of over 50% in size)
In short: as §1

[19] = Quantitative High-Throughput drug screen in 47 multiple myeloma cell lines against the NCATS MIPE library collection: MOLP8_DSMZ cell viability assay (AID 1918977); also: nearly all actives have a fitted effect of over 45% in size
In short: as §3

[20] = Quantitative High-Throughput drug screen in 47 multiple myeloma cell lines against the NCATS MIPE library collection: JIM1_ECACC cell viability assay (AID 1918964)
In short: as §1
Potency is read from the fitted curve at half-maximal effect.

Cc1ccc2nc(NC(=O)CSc3nc4c(c(=O)n3-c3ccccc3)SCC4)sc2c1
active: Potency [1] 18.7 µM | Potency [2] 8.33 µM | Potency [3] 11.8 µM | Potency [4] 5.26 µM | Potency [5] 9.35 µM | Potency [6] 11.8 µM | Potency [7] 13.2 µM | Potency [8] 16.6 µM | Potency [9] 8.33 µM | Potency [10] 23.5 µM

Cc1c(NC(=O)OC[C@@H]2COCCN2)cn2ncnc(Nc3ccc4c(cnn4Cc4cccc(F)c4)c3)c12
inactive: Potency [14]
active: Potency [1] 1.32 µM | Potency [2] 3.32 µM | Potency [4] 7.43 µM | Potency [11] 20.9 µM | Potency [12] 1.87 µM | Potency [13] 18.7 µM | Potency [10] 16.6 µM

COC(=O)C1=C(C)NC(C)=C(C(=O)OCCN2CCN(C(c3ccccc3)c3ccccc3)CC2)C1c1cccc([N+](=O)[O-])c1 (centres undefined)
inactive: Potency [1] | Potency [2] | Potency [3] | Potency [4] | Potency [11] | Potency [15] | Potency [12] | Potency [16] | Potency [13] | Potency [14] | Potency [8] | Potency [10]

CCC(=C(c1ccccc1)c1ccc(OCCN(C)C)cc1)c1ccccc1
active: Potency [1] 23.5 µM | Potency [2] 16.6 µM | Potency [4] 18.7 µM | Potency [11] 20.9 µM | Potency [5] 26.4 µM | Potency [15] 13.2 µM | Potency [6] 18.7 µM | Potency [17] 20.9 µM | Potency [16] 23.5 µM | Potency [13] 20.9 µM | Potency [7] 29.6 µM | Potency [8] 23.5 µM | Potency [10] 18.7 µM
inactive: Potency [14]

CC(=O)Nc1sc2c(c1-c1nc3ccccc3s1)CNC2
active: Potency [1] 18.7 µM | Potency [2] 3.72 µM | Potency [18] 16.6 µM | Potency [5] 11.8 µM | Potency [15] 20.9 µM | Potency [12] 16.6 µM | Potency [17] 16.6 µM | Potency [16] 14.8 µM | Potency [19] 5.9 µM | Potency [13] 16.6 µM | Potency [7] 14.8 µM | Potency [8] 18.7 µM | Potency [9] 18.7 µM
inactive: Potency [11]

Cc1nc2ccc(CN(C)c3ccc(C(=O)N[C@@H](CCC(=O)O)C(=O)O)s3)cc2c(=O)[nH]1
inactive: Potency [3] | Potency [4] | Potency [14] | Potency [9] | Potency [10]
active: Potency [1] 0.0935 µM | Potency [2] 0.0418 µM | Potency [11] 0.264 µM | Potency [17] 9.35 µM | Potency [16] 5.9 µM | Potency [7] 20.9 µM

CCCCCN(CCC12CC3CC(CC(C3)C1)C2)C(=O)NCCCc1ccncc1
inactive: Potency [14]
active: Potency [1] 20.9 µM | Potency [2] 16.6 µM | Potency [3] 18.7 µM | Potency [11] 4.18 µM | Potency [5] 26.4 µM | Potency [15] 4.69 µM | Potency [12] 18.7 µM | Potency [17] 20.9 µM | Potency [16] 20.9 µM | Potency [19] 20.9 µM | Potency [13] 18.7 µM | Potency [7] 18.7 µM | Potency [8] 23.5 µM | Potency [10] 20.9 µM

O=C1CCC[C@@H]2[C@H]3CCC[N+]4([O-])CCC[C@@H](CN12)[C@@H]34 (some centres undefined)
inactive: Potency [1] | Potency [2] | Potency [4] | Potency [13] | Potency [9] | Potency [10]
active: viability [6] 154%

CC(C)(O)CCc1ccc(OCc2cc(-c3cccc(OC(F)F)c3)c3ncccc3c2)cc1
inactive: Potency [1] | Potency [11] | Potency [5] | Potency [15] | Potency [14] | Potency [9]
active: Potency [3] 20.9 µM | Potency [7] 14.8 µM

Cn1cc(-c2ccncc2)c(-c2ccc(OCc3ccc4ccccc4n3)cc2)n1
active: Potency [2] 3.32 µM | Potency [18] 3.72 µM | Potency [4] 1.48 µM | Potency [5] 18.7 µM | Potency [15] 5.9 µM | Potency [6] 3.32 µM | Potency [17] 7.43 µM | Potency [16] 2.96 µM | Potency [14] 16.6 µM | Potency [7] 14.8 µM | Potency [8] 10.5 µM

Cc1cnc(-c2cnc(NCCNc3ccc(C#N)cn3)nc2-c2ccc(Cl)cc2Cl)[nH]1
inactive: Potency [20] | Potency [11]
active: Potency [2] 2.35 µM | Potency [4] 5.9 µM | Potency [13] 10.5 µM

CN(C)CC(C)(C)CNc1nn2c(-c3ccccc3)nnc2cc1C1CCC1
inactive: Potency [9]
active: Potency [20] 2.09 µM | Potency [2] 2.96 µM | Potency [4] 16.6 µM | Potency [11] 1.18 µM | Potency [7] 0.166 µM

CCOC(=O)C1=C(C)NC2=C(C(=O)CC(C)(C)C2)C1c1ccc(-c2ccccc2)cc1 (centres undefined)
active: Potency [2] 26.4 µM | Potency [18] 18.7 µM | Potency [4] 20.9 µM | Potency [5] 23.5 µM | Potency [17] 16.6 µM | Potency [16] 23.5 µM | Potency [19] 16.6 µM | Potency [13] 20.9 µM | Potency [7] 23.5 µM

COc1c(N2C[C@@H]3CCCN[C@H]3C2)c(F)cc2c(=O)c(C(=O)O)cn(C3CC3)c12
active: Potency [11] 18.7 µM | Potency [5] 14.8 µM
inactive: Potency [3] | Potency [15] | Potency [12] | Potency [16] | Potency [13] | Potency [8] | Potency [10]
